From PubChem BioAssay
This excerpt belongs to a sample that is enriched for hits.
NS1 function inh: blocks influenza NS1 protein function; Potency, µM (series often up to 46.1 µM); hit rate 0.4% among 270,000; AID 2326; calls by dose curve; further: actives are rising curves; nearly all actives have a fitted effect of over 50% in size
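S. cerevisiae expressing influenza A NS1, grown in glucose, washed, then diluted 1:100 into pH 6.0 -URA galactose medium with 23 nl compound. Growth recovery read as OD600; NS1-free strain serves as control.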
Cruzain noTriton: blocks cruzain activity in detergent-free assay | P25779 | purified cruzain, Z-FR-AMC fluorescence, no detergent | Potency, µM, most hits filed as inhibitors | hit rate 2.3% among 200,000 | AID 1476; further: nearly all actives have a fitted effect of over 40% in size
Target sequence (P25779 123-467 limits assumed): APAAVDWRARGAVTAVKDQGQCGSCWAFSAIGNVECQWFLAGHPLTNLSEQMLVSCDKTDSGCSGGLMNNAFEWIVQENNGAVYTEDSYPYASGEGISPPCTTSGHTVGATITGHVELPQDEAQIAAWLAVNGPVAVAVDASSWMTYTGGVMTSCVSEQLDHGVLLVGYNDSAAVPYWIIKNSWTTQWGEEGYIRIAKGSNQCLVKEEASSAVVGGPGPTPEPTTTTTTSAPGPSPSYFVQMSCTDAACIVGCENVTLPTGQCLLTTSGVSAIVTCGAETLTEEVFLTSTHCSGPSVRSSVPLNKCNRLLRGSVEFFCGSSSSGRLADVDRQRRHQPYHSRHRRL
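Detergent-free condition (0.00005% Triton X-100) in acetate buffer pH 5.5 with DTT. 1.5 nM enzyme and compound were pre-mixed 15 min, then 2 uM Z-FR-AMC substrate added; reaction progress from fluorescence change between first and third reads (60 s).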
Cruzain Triton: inhibitors of Trypanosoma cruzi cruzain with detergent; purified cruzain, Z-FR-AMC fluorescence, 0.01% Triton; Potency, µM, hits mostly inhibitors; hit rate 0.43% among 200,000; AID 1478; further: nearly all actives have a fitted effect of over 40% in size
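Cysteine protease activity tested under reducing, mildly acidic conditions (100 mM sodium acetate pH 5.5, 5 mM DTT) plus 0.01% Triton X-100. Cruzain 1.5 nM; substrate Z-FR-AMC 2 uM; 15 min compound preincubation at room temperature.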
Each line names hits and unclear results; the compound was inactive in the other large screens. Unless noted, the call rests on the fitted dose curve; in most records, active means well fitted curve in the direction sought with a large enough effect; inconclusive means small, poorly fitted or top-dose-only effect, or another doubt; inactive means no such curve, though single readings can be large; an effect the other way counts as inactive or inconclusive.

COc1ccc(OC)c(NC(=O)CC2SC(=Nc3ccc(F)cc3)N(CCC3=CCCCC3)C2=O)c1 (stereo not drawn)	Cruzain noTriton 20µM
CCc1nnc(NC(=O)CSc2nc(-c3ccc(F)cc3)cc(-c3ccccc3)c2C#N)s1	Cruzain noTriton 7.9µM
O=C(CSc1nc2ccc(Cl)cc2[nH]1)NC1CCCc2ccccc21 (stereo not drawn)	none
Cc1cc(NC(=O)c2cc(-c3ccc(C)s3)nc3ccccc23)no1	none
Cc1cc(C(=O)NCC(=O)OCC(=O)N(C)C2CCCCC2)ccc1[N+](=O)[O-]	Cruzain noTriton inconclusive, Cruzain Triton inconclusive
Cc1cc(C)cc(OP(=O)(Oc2cc(C)cc(C)c2)Oc2cc(C)cc(C)c2)c1	none (no result: NS1 function inh)
C=CCn1c(C)cc(C(=O)CSc2nc3ccccc3[nH]2)c1C	none
Cc1cccn2c(=O)c3cc(C(=O)NCC4CCCO4)c(=N)n(CC4CCCO4)c3nc12 (stereo not drawn)	none (no result: Cruzain noTriton, Cruzain Triton)
O=C(CCCN1C(=O)S/C(=C\C=C\c2ccccc2)C1=O)Nc1ccc(C(=O)O)cc1	none (no result: Cruzain noTriton, Cruzain Triton)
c1ccc(C[N+]23CN4CN(CN(C4)C2)C3)cc1	none
COc1ccc(-c2nc3cnc(N4CCNCC4)nc3n(Cc3cccs3)c2=O)cc1	none (no result: NS1 function inh)
O=S(=O)(N/N=C\c1cn(-c2ccccc2)nc1-c1ccccc1)c1ccccc1	Cruzain noTriton inconclusive
Cn1c(-c2cccc(F)c2)nc2c1c(=O)[nH]c(=O)n2Cc1ccccc1	none (no result: Cruzain noTriton, Cruzain Triton)
O=C(Nc1cccc(F)c1)C1CC(=O)N(c2ccc(Br)cc2)C1 (stereo not drawn)	none
O=C(Nc1cccc(Cl)c1)c1c(O)c2c(n(Cc3ccccc3)c1=O)CCCC2	Cruzain noTriton 15.8µM
COc1ccc2nc(SCC(=O)NC3CCCc4ccccc43)[nH]c2c1 (stereo not drawn)	Cruzain Triton 14.1µM
COc1cccc(C(=O)CC2c3c(c(Br)c4c(c3OC)OCO4)CCN2C)c1 (stereo not drawn)	none (no result: NS1 function inh)
CC(=O)N1CCN(c2ccc(NC(=O)C(c3ccccc3)c3ccccc3)cc2)CC1	none (no result: Cruzain noTriton, Cruzain Triton)
O=C(CCSc1nc2ccccc2s1)N/N=C/c1c(O)ccc2ccccc12	NS1 function inh inconclusive, Cruzain noTriton 13µM
Cc1cc(C(=O)CN2C(=O)NC(C)(c3cccc(Br)c3)C2=O)c(C)n1Cc1ccco1 (stereo not drawn)	NS1 function inh inconclusive, Cruzain noTriton 32µM
COc1cc([N+](=O)[O-])ccc1NC(=O)CC1SC(=Nc2ccc(F)cc2)N(CCC2=CCCCC2)C1=O (stereo not drawn)	NS1 function inh inconclusive, Cruzain noTriton 10µM
COc1ccc(C2C(C(=O)Nc3ccccc3)=C(C)Nc3nc(-c4ccccc4Cl)nn32)cc1OC (stereo not drawn)	none (no result: NS1 function inh)
CNC(=O)c1cc2c(=O)n3cc(C)ccc3nc2n(C(C)C)c1=N	Cruzain noTriton inconclusive, Cruzain Triton 28µM
O=C(Nc1noc2ccccc12)c1cccc(Cl)c1Cl	Cruzain noTriton 25µM (no result: NS1 function inh)
O=C(CSc1nc(-c2ccccc2)nc2ccccc12)Nc1nccs1	Cruzain noTriton inconclusive
COc1ccc(NC(=O)Cn2c(=O)n(Cc3ccco3)c(=O)c3oc4ccccc4c32)cc1Cl	none (no result: NS1 function inh)
COCCCN=C1NN=C(c2cc(C)n(-c3ccccc3)c2C)CS1	none
CC(C)c1ccc(NC(=O)Nc2cc3sccc3n2C)cc1	Cruzain noTriton 7.94µM
O=C(N/N=C/c1cn(-c2ccccc2)nc1-c1cccs1)c1ccccc1F	Cruzain noTriton 32µM
Cc1ccc2oc(-c3cc(NC(=O)/C=C/c4ccco4)ccc3Cl)nc2c1	Cruzain noTriton inconclusive (no result: NS1 function inh)
Cc1ccc2nc3c(cc(C(=O)NC4CCCC4)c(=N)n3C(C)C)c(=O)n2c1	none (no result: NS1 function inh)
COc1ccc2[nH]cc(CCNc3ncncc3-c3ccoc3)c2c1	none (no result: NS1 function inh)
O=C1C2C3C=CC(C3=C(c3ccccc3)c3ccccc3)C2C(=O)N1Cc1ccccc1 (stereo not drawn)	Cruzain noTriton 20µM
CC(C)c1ccc2c(c1)CC[C@H]1[C@@](C)(CN)CCC[C@@]21C	none
O=C(c1ccc2c(c1)CCN2S(=O)(=O)c1ccc(Cl)cc1)N1CCN(c2ccccc2)CC1	Cruzain noTriton inconclusive (no result: NS1 function inh)
Cc1[nH]c2ccccc2c1CCNC(=O)c1ccc2c(c1[N+](=O)[O-])C(=O)c1ccccc1C2=O	Cruzain noTriton 10µM
CCOC(=O)c1sc(NC(=O)c2cc(-c3ccc(C)cc3)nc3ccccc23)c(C#N)c1C	Cruzain noTriton 10µM
Cc1ccc2nc(SC(C)C(=O)NC3CCCc4ccccc43)[nH]c2c1 (stereo not drawn)	Cruzain Triton 10µM
COC(=O)N[C@@H](CCc1ccccc1)/C(C(=O)OC)=C(\C)NCc1ccccc1	none (no result: NS1 function inh)
COCCCNC(=O)c1cc2c(=O)n3cccc(C)c3nc2n(C(C)C)c1=N	Cruzain noTriton inconclusive, Cruzain Triton 25µM
Cc1ccc(C(=O)NCC(=O)OCC(=O)Nc2cc(C)c(C)cc2[N+](=O)[O-])cc1	Cruzain noTriton 10µM, Cruzain Triton 8.9µM
Cc1c(Cc2ccccc2)c(=O)oc2c(C)c(OCC(=O)Nc3ccc(C#N)cc3)ccc12	Cruzain noTriton 13µM
CCCOc1ccc(-c2c(C(=O)N/N=C/c3ccc(OCC)cc3)nnn2-c2nonc2N)cc1	Cruzain noTriton 10µM
C[C@H](Br)C(=O)Nc1ccc(C(=O)O)c(O)c1	none
O=C(Nc1ccncc1)c1cn(-c2ccccc2)nc1-c1cccs1	none
CS(=O)(=O)c1ccc(CNC(=O)[C@H]2C[C@@H]2[C@H](NP(=O)(c2ccccc2)c2ccccc2)c2ccccc2)cc1	Cruzain noTriton inconclusive (no result: NS1 function inh)
O=C(/C(=C(\O)c1ccccc1)c1nc2ccccc2[nH]1)c1ccccc1	none (no result: Cruzain noTriton, Cruzain Triton)
Cc1sc(NC(=O)c2cc(-c3ccc(Cl)cc3)nc3ccccc23)c(C(N)=O)c1C	Cruzain noTriton 12.6µM
COc1ccc(/C=N/N2CCN(c3ccc(Cl)cc3)CC2)cc1	none (no result: Cruzain noTriton, Cruzain Triton)
CCC(C)c1ccc2oc(-c3ccc(NC(=O)c4ncn[nH]4)cc3)nc2c1 (stereo not drawn)	Cruzain noTriton 3.98µM
COc1ccc(-n2nc3c(c2NC(=O)c2cc4ccccc4o2)CS(=O)(=O)C3)cc1	none (no result: Cruzain noTriton, Cruzain Triton)
O=C(CNC(=O)c1cccc(F)c1)OCC(=O)N1CCN(C(=O)c2ccco2)CC1	none (no result: Cruzain noTriton, Cruzain Triton)
O=C(c1ccccc1)c1ccc2nc(-c3ccco3)c(-c3ccco3)nc2c1	none (no result: Cruzain noTriton, Cruzain Triton)
COC(=O)C(C)NC(=O)C(C)NC(=O)OCc1ccccc1 (stereo not drawn)	none
O=C(Nc1ccc2oc(-c3cccc4ccccc34)nc2c1)c1ncn[nH]1	Cruzain noTriton inconclusive
Cc1ccc(C)c(NC(=O)c2ccc3c(c2)CCCN3S(C)(=O)=O)c1	none (no result: NS1 function inh)
c1ccc2cc3c(cc2c1)-c1cccc2cccc-3c12	none (no result: NS1 function inh)
COc1ccc(-n2nc3c(c2NC(=O)c2cc4ccccc4oc2=O)CS(=O)(=O)C3)cc1	NS1 function inh 6.3µM (no result: Cruzain noTriton, Cruzain Triton)
O=C(CCc1ccccc1)Nc1ccc(N2CCCCC2)cc1	none
COc1ccc(Cl)cc1C(=O)NNC(=S)NC(=O)c1cc(-c2ccc(Cl)cc2)nc2ccccc12	Cruzain noTriton 3.16µM
CCc1ccc2oc(-c3cc(N=Cc4cccc(OC)c4O)ccc3O)nc2c1	Cruzain noTriton 15.8µM
O=C(CN1CCN(c2ccccc2)CC1)Nc1nnc(-c2ccccc2)s1	none
Nc1ncnc2c1c(I)cn2C1OC(CO)C(O)C1O (stereo not drawn)	none (no result: NS1 function inh)
O=C(COc1ccc2c(c1)OCO2)Nc1ccc2c(c1)oc1ccccc12	Cruzain noTriton 10µM
Cc1ccc(C)o1	none (no result: NS1 function inh)
